Inconclusive results are not listed. The source made the active and inactive calls. The call rests on the fitted dose curve; in most records, active means well fitted inhibition curve with a large enough effect in the repeat runs; inconclusive means weak or mixed curves; inactive means no such curve, though single readings can be large or run the other way.
These molecules were tested against Estrogen receptor (Homo sapiens) (UniProt P03372) (assay: qHTS assay to identify small molecule antagonists of the estrogen receptor alpha (ER-alpha) signaling pathway using the BG1 cell line in the presence of 0.1 nM 17-beta-estradiol (AID 1259244; further: nearly all actives have a fitted effect of over 50% in size)). Details: VM7Luc4E2 (BG1) ERE-luciferase, antagonist mode, 0.1 nM E2, 22 h; series mostly up to 92.4 µM; activity change, negative = inhibition: at the top concentration.
Sequence of Estrogen receptor (Homo sapiens) (P03372 whole entry, looked up): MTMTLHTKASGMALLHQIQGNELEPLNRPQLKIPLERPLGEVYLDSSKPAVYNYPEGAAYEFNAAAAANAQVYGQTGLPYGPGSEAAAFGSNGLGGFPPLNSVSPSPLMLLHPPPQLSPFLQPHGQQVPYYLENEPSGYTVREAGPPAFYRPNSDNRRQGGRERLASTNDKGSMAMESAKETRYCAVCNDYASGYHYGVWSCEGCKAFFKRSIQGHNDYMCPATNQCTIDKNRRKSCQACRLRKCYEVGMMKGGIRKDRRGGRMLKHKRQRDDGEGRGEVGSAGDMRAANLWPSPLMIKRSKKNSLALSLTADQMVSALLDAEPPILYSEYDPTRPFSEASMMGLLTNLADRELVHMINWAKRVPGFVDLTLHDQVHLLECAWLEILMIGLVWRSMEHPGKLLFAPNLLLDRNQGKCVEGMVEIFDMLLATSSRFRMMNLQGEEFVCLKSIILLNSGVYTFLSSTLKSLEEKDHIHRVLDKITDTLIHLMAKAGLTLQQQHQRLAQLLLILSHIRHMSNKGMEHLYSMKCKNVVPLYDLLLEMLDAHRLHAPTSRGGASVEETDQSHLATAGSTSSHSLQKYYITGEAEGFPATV
From the text: National Center for Advancing Translational Sciences [NCATS]
NIH Chemical Genomics Center [NCGC]
U.S. Environmental Protection Agency [EPA]
National Institutes of Environmental Health Sciences [NIEHS]
National Toxicology Program [NTP]
U.S. Food and Drug Administration [FDA]
Estrogen receptor (ER), a member of the nuclear hormone receptor plays an important role in development, metabolic homeostasis and reproduction. Two subtypes of ER, ER-alpha and ER-beta, have similar expression patterns with some uniqueness in both types. Endocrine disrupting chemicals (EDCs) and their interactions with steroid hormone receptors like ER causes disruption of normal endocrine function. Therefore, it is important to understand the effect of environmental chemicals in ER signaling pathway. For identifying ER antagonists, VM7Luc4E2 cell line was used to screen against Tox21 compound libraries.
VM7Luc4E2 cell line (provided by Denison MS, University of California) endogenously express full-length ER-alpha and is stably transfected with a plasmid containing four estrogen responsive elements (ERE) upstream of a luciferase reporter gene. The current screening for identification of ER-alpha inhibitors against Tox21 compound libraries used lower concentration (0.1 nM) of 17beta-Estradiol as a stimulator.
Tox21 Assay Protocol Summary:
VM7Luc4E2 cells were cultured in phenol red free assay medium containing 10% charcoal stripped FBS for 5 days prior to the assay. The cells were dispensed at 4,000 cells/well in 4 uL of assay medium into white wall/solid-bottom 1536-well plates (Corning Life Sciences, Corning, NY) using a Multidrop Combi (ThermoFisher Scientific, Waltham, MA) dispenser. After the assay plates were incubated at 37C and 5% CO2 for 24 hr, 23 nL of compounds dissolved in DMSO, positive controls or DMSO only was transferred to the assay plates by a Pintool station (Kalypsys, San Diego, CA). The transfer of compounds was followed by the addition of 1 uL of 0.1 nM (final concentration) agonist (17beta-Estradiol)/assay medium using a Flying Reagent Dispenser (FRD, Aurora Discovery, San Diego, CA). The plates were incubated at 37C and 5% CO2 for 22 hr. For luciferase reporter gene assay, 4 uL of ONE-Glo reagent (Promega Corporation, Madison, WI) was added to each well using the FRD and after 30 min incubation at room temperature luminescence intensity was measured using ViewLux plate reader (PerkinElmer, Shelton, CT).
On the % scale 0 is the no-effect control and ±100 the full control effect; potency means the concentration at half of the fitted maximal effect.

SMILES | activity change, negative = inhibition | Potency
OCCC(F)(F)C(F)(F)C(F)(F)C(F)(F)C(F)(F)C(F)(F)C(F)(F)C(F)(F)F | -0.297% (inactive) | –
CC(C)(C)c1nnc(NS(=O)(=O)c2ccc(N)cc2)s1 | 8.29% [at 42.5 µM] (inactive) | –
COc1cc(C(=S)N2CCOCC2)cc(OC)c1OC | -3.02% [at 42.5 µM] (inactive) | –
O=C(O)Cc1cn(-c2ccccc2)nc1-c1ccc(Cl)cc1 | -2.72% [at 42.5 µM] (inactive) | –
CCCCC(CC)COCCO (stereo not given) | -0.171% (inactive) | –
COc1ccc2c(c1)C(=O)N(CCc1ccc(S(=O)(=O)NC(=O)NC3CCCCC3)cc1)C(=O)C2(C)C | 8.52% [at 42.5 µM] (inactive) | –
Cc1cccc2nccnc12 | 3% (inactive) | –
CCOC(=O)CC(=O)c1ccccc1 | 18.3% (inactive) | –
CCCC/C=C/C=C\C=O | 1.88% (inactive) | –
CC(C)N(c1ccccc1)C(C)C | 2.8% (inactive) | –
On1nnc2ccccc21 | -22.4% (inactive) | –
CCOC(=O)c1ccc(OC(=O)CCCCCN=C(N)N)cc1 | 59.5% [at 42.5 µM] (inactive) | –
CC(=O)/C=C/C1C(C)=CCC(C)C1(C)C (stereo not given) | 1.11% (inactive) | –
CCCCN | 7.74% [at 42.5 µM] (inactive) | –
CC(=C(CCOC(=O)C(C)C)SSC(CCOC(=O)C(C)C)=C(C)N(C=O)Cc1cnc(C)nc1N)N(C=O)Cc1cnc(C)nc1N | 8.05% [at 42.5 µM] (inactive) | –
Nc1ccc(S(=O)(=O)Nc2ccc(Cl)nn2)cc1 | 3.21% [at 42.5 µM] (inactive) | –
CC(=O)OC(C)OC(=O)C(C)c1ccc(-c2ccccc2)c(F)c1 (stereo not given) | -0.573% [at 42.5 µM] (inactive) | –
Cc1ccc(S(=O)(=O)O)c(C)c1 | -0.155% (inactive) | –
CC(C)(C)c1n[nH]c(=S)n(N)c1=O | 2.03% (inactive) | –
CNC(=O)[C@H]1O[C@@H](n2cnc3c(NCc4cc(Cl)ccc4OCc4cc(C)no4)ncnc32)[C@H](O)[C@@H]1N | 12.6% (inactive) | –

SMILES | activity change, negative = inhibition | Potency
CCCCCCCCC1CCC(=O)O1 (stereo not given) | 42.1% (inactive) | –
O=C(Nc1ccc(Cl)c(Cl)c1)C1CC1 | – | 26.6 µM (active)
CCCCCCCCC(=O)Cl | -9.83% (inactive) | –
CC(=O)c1ccc2c(c1)Cc1ccccc1-2 | 31.2% (inactive) | –
O=C1c2ccccc2C(=O)N1CCl | 12.3% (inactive) | –
COc1cc(NS(=O)(=O)c2ccc(N)cc2)nc(OC)n1 | -7.44% [at 42.5 µM] (inactive) | –
COC(=O)CCCCCCCC(=O)OC | 3.06% (inactive) | –
CC(CO)c1ccccc1 (stereo not given) | -1.26% (inactive) | –
O=C(CCN1CCN(CCO)CC1)N1c2ccccc2Sc2ccc(C(F)(F)F)cc21 | 1.39% [at 42.5 µM] (inactive) | –
CC(=O)Nc1ccc(S(=O)(=O)Nc2ccc([N+](=O)[O-])cc2)cc1 | 12.6% [at 42.5 µM] (inactive) | –
Oc1ccccc1-c1nnco1 | 8.17% [at 42.5 µM] (inactive) | –
NS(=O)(=O)c1ccc(NC(=O)CCC(=O)O)cc1 | 3.54% [at 42.5 µM] (inactive) | –
O=S(=O)(O)c1cc(O)c2ccc(Nc3ccccc3)cc2c1 | 2.14% (inactive) | –
CC(=O)NCCCCCC(=O)O | 5.51% [at 42.5 µM] (inactive) | –
C[C@H](N)[C@H](O)c1cccc(O)c1 | 19.8% [at 42.5 µM] (inactive) | –
O=C(CS(=O)Cc1ccco1)NC/C=C\COc1cc(CN2CCCCC2)ccn1 (stereo not given) | 1.59% [at 42.5 µM] (inactive) | –
CC[C@H](C)C(=O)O[C@H]1C[C@H](O)C=C2C=C[C@H](C)[C@H](CC[C@@H](O)C[C@@H](O)CC(=O)O)[C@H]21 | 0.937% (inactive) | –
CCCCNC1CC(C)(C)NC(C)(C)C1 | 0.815% (inactive) | –
CCCOC(=O)C(C)O (stereo not given) | -2.44% (inactive) | –
Nc1cccc(O)c1 | 9.93% (inactive) | –
